Laboratory results from PubChem BioAssay (NCI).
About 83,000 compounds went through this panel and 20% of them were active in at least one assay; those are over-represented in the sample as a whole.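 Single-dose data. Exposure time 48 hours. Values below 10 considered active.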 Active and inactive are the calls of the source.

Legend:
Assay in all cases: NCI-60 one-dose screen, 48 h (100 = growth as untreated, 0 = no growth, -100 = all killed)
Conditions in all cases: 10 µM unless noted
NCI-H23 lung = tested on: NCI-H23 lung
NCI-H226 lung = tested on: NCI-H226 lung
NCI-H322M lung = tested on: NCI-H322M lung
HOP-62 NSCLC = tested on: HOP-62 NSCLC
NCI-H460 lung = tested on: NCI-H460 lung
HOP-92 NSCLC = tested on: HOP-92 NSCLC
NCI-H522 lung = tested on: NCI-H522 lung
A549/ATCC NSCLC = tested on: A549/ATCC NSCLC
786-0 renal = tested on: 786-0 renal
COLO 205 colon = tested on: COLO 205 colon
DU-145 prostate = tested on: DU-145 prostate
K-562 leukemia = tested on: K-562 leukemia
MALME-3M melanoma = tested on: MALME-3M melanoma
MDA-MB-231 breast = tested on: MDA-MB-231 breast
RXF 393 renal = tested on: RXF 393 renal
SF-268 CNS = tested on: SF-268 CNS
SF-295 CNS = tested on: SF-295 CNS
SF-539 CNS = tested on: SF-539 CNS
UACC-257 melanoma = tested on: UACC-257 melanoma
M14 melanoma = tested on: M14 melanoma

Measured: growth

CC1=C(C)C(=O)C(N2CCSCC2)=CC1=O
inactive: NCI-H23 lung 93.9% | NCI-H226 lung 88.7% | NCI-H322M lung 96.9% | HOP-62 NSCLC 99.1% | NCI-H460 lung 105% | HOP-92 NSCLC 89.5% | NCI-H522 lung 94.3% | A549/ATCC NSCLC 99.3% | 786-0 renal 99.4% | COLO 205 colon 121% | DU-145 prostate 107% | K-562 leukemia 107% | MALME-3M melanoma 91.3% | MDA-MB-231 breast 86% | RXF 393 renal 98.5% | SF-268 CNS 102% | SF-295 CNS 104% | SF-539 CNS 96.2% | UACC-257 melanoma 93.2% | M14 melanoma 95.4%

COc1cc(C2CC(c3ccc(F)cc3)=Nc3c(N)nc(N)nc3N2)ccc1Oc1nc(Nc2ccc(F)cc2)nc(N(C)C)n1 (stereo not given)
inactive: NCI-H23 lung 70% | NCI-H226 lung 85.8% | NCI-H322M lung 105% | HOP-62 NSCLC 86.3% | NCI-H460 lung 10.1% | HOP-92 NSCLC 36.8% | NCI-H522 lung 60.6% | A549/ATCC NSCLC 58.5% | 786-0 renal 43.9% | COLO 205 colon 56.2% | DU-145 prostate 55.8% | K-562 leukemia 15.5% | MALME-3M melanoma 52.5% | MDA-MB-231 breast 44.2% | RXF 393 renal 17.2% | SF-268 CNS 63.4% | SF-295 CNS 40.3% | SF-539 CNS 69.6% | UACC-257 melanoma 38.7% | M14 melanoma 56.6%

C=CC(=O)Nc1ccc(C(=O)/C=C/c2ccc(N(C)C)cc2)c(O)c1
inactive: NCI-H226 lung 28.6% | NCI-H322M lung 41.1% | HOP-62 NSCLC 10.1% | HOP-92 NSCLC 45.8% | A549/ATCC NSCLC 12.8% | K-562 leukemia 12% | MDA-MB-231 breast 26.9% | SF-268 CNS 21.5% | SF-295 CNS 13.1%
active: NCI-H23 lung 4.7% | NCI-H460 lung 0.849% | NCI-H522 lung -67.5% | 786-0 renal -1.73% | COLO 205 colon -59.6% | DU-145 prostate 7.83% | MALME-3M melanoma 3.17% | RXF 393 renal -63.8% | SF-539 CNS -21.8% | UACC-257 melanoma 0.649% | M14 melanoma -5.06%

O=C(c1ccc(Cl)cc1)C1[C@H](c2ccccc2Cl)[C@@H](c2ccccc2)NC12C(=O)Nc1ccc(Cl)cc12 (stereo not given in full)
active: NCI-H23 lung -70.1% | NCI-H226 lung -86.1% | NCI-H322M lung -22.1% | HOP-62 NSCLC -72.4% | NCI-H460 lung -69.2% | HOP-92 NSCLC -75.6% | NCI-H522 lung -50.6% | A549/ATCC NSCLC -23% | 786-0 renal -54.5% | COLO 205 colon -91.4% | DU-145 prostate -28.5% | K-562 leukemia -45.1% | MALME-3M melanoma -39.5% | MDA-MB-231 breast -96.1% | RXF 393 renal -93.1% | SF-268 CNS -36.6% | SF-295 CNS -85.9% | SF-539 CNS -78.4% | UACC-257 melanoma -15.5% | M14 melanoma -82.9%

O=CNc1cccc(-n2cnc3cc(-c4ccc(O)cc4)ccc32)c1
active: NCI-H226 lung -0.208% | NCI-H522 lung -6.53% | SF-539 CNS -6.56%
inactive: NCI-H23 lung 34.6% | NCI-H322M lung 68.1% | HOP-62 NSCLC 42.6% | NCI-H460 lung 16.7% | HOP-92 NSCLC 71.7% | A549/ATCC NSCLC 42.9% | 786-0 renal 39.1% | COLO 205 colon 39% | DU-145 prostate 43.7% | K-562 leukemia 12.2% | MALME-3M melanoma 42.8% | MDA-MB-231 breast 55.3% | RXF 393 renal 11% | SF-268 CNS 40.7% | SF-295 CNS 25.5% | UACC-257 melanoma 84.7% | M14 melanoma 57.2%

Clc1ccc(-c2nc3c4c(-c5ccccc5)c(-c5ccccc5)n(Cc5ccccc5)c4ncn3n2)cc1
inactive: NCI-H322M lung 21% | HOP-62 NSCLC 19.8% | A549/ATCC NSCLC 14.1% | DU-145 prostate 22.7% | SF-268 CNS 20.4% | M14 melanoma 15.4%
active: NCI-H23 lung 2.75% | NCI-H226 lung -3.39% | NCI-H460 lung 3.08% | HOP-92 NSCLC -23.1% | NCI-H522 lung -28.5% | 786-0 renal 5.51% | COLO 205 colon -59.2% | K-562 leukemia 4.9% | MALME-3M melanoma 4.59% | MDA-MB-231 breast 0.484% | RXF 393 renal -11.3% | SF-295 CNS -14.1% | SF-539 CNS 7.91% | UACC-257 melanoma 3.18%

Cn1cc(-c2cc3nc(-c4cn(C)c5ncccc45)cc(N)n3n2)c2cc(F)ccc21
inactive: NCI-H23 lung 21.2% | NCI-H322M lung 52.1% | NCI-H460 lung 37.6% | NCI-H522 lung 22.7% | A549/ATCC NSCLC 19.6% | 786-0 renal 17.6% | COLO 205 colon 47.1% | DU-145 prostate 21.8% | K-562 leukemia 20.7% | MALME-3M melanoma 62% | SF-268 CNS 52.3% | SF-295 CNS 28.3% | SF-539 CNS 12.8% | UACC-257 melanoma 72.7% | M14 melanoma 71.2%
active: NCI-H226 lung 3.92% | HOP-62 NSCLC -14.7% | HOP-92 NSCLC -0.741% | MDA-MB-231 breast 3.66% | RXF 393 renal -14.4%

COc1ccc(NC2=C(I)C(=O)C(C)=C(C)C2=O)cc1
inactive: NCI-H23 lung 32.2% | NCI-H226 lung 78.1% | NCI-H322M lung 95% | HOP-62 NSCLC 85.4% | NCI-H460 lung 97.9% | HOP-92 NSCLC 31.4% | NCI-H522 lung 18.5% | A549/ATCC NSCLC 83.8% | 786-0 renal 42.2% | COLO 205 colon 123% | DU-145 prostate 86.2% | MALME-3M melanoma 77.7% | RXF 393 renal 58.6% | SF-268 CNS 45.3% | SF-295 CNS 79% | M14 melanoma 96.1%
active: K-562 leukemia 1.44% | MDA-MB-231 breast -8.44% | SF-539 CNS -28.1% | UACC-257 melanoma -14.2%
